Screening data (PubChem BioAssay)
Rows were chosen to be rich in hits. Some 1.6% of all compounds tested hit in one or more screens of this group.
KCNQ2 enhance = potentiators of rat KCNQ2 potassium channel | CHO-K1 KCNQ2, FluxOR thallium flux fluorescence; stronger effect = higher value | 0.54% of 310,000 active | B-score at 10 µM | O88943;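 active means fluorescence ratio B-score at least 3 SD of library B-scores, with initial fluorescence B-score within 3 of them, cut at about 5.3 in these data; same plate scores as AID 2156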;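 further: B-score of peak minus minimum over baseline fluorescence ratio after K+ and Tl+ stimulus; positive B-score means potentiation of KCNQ2 with more thallium influx and brighter signal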
KCNQ2 block = inhibitors of rat KCNQ2 potassium channel; O88943; CHO-K1 KCNQ2, FluxOR thallium flux, 20 min; stronger effect = lower value; B-score at 10 µM; 1.1% of 310,000 active;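 active means fluorescence ratio B-score at most minus 3 library SDs, with starting brightness B-score within 2 library SDs, cut at about -5.5 in these data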
KCNQ2 block conf = confirmation of rat KCNQ2 potassium channel inhibitors; shares compounds with KCNQ2 block; KCNQ2-expressing cells, thallium flux, inhibition; stronger effect = lower value; activity change, negative = inhibition, % at 10 µM; 57% of 1,000 active; AID 493025
KCNQ1 spec = selectivity of KCNQ2 inhibitors against human KCNQ1; activity change, negative = inhibition, % at 10 µM; KCNQ1-expressing cells, FluxOR thallium flux fluorescence; stronger effect = lower value; shares compounds with KCNQ2 block; 15% of 1,000 active;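 active means activity change at least 3 SD of negative controls below their mean in both duplicate wells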;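 further: CHO cells stably transfected with KCNQ1 and depolarized by potassium stimulus; peak minus minimum fluorescence over baseline after thallium addition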
Target sequence (P51787 whole entry, looked up): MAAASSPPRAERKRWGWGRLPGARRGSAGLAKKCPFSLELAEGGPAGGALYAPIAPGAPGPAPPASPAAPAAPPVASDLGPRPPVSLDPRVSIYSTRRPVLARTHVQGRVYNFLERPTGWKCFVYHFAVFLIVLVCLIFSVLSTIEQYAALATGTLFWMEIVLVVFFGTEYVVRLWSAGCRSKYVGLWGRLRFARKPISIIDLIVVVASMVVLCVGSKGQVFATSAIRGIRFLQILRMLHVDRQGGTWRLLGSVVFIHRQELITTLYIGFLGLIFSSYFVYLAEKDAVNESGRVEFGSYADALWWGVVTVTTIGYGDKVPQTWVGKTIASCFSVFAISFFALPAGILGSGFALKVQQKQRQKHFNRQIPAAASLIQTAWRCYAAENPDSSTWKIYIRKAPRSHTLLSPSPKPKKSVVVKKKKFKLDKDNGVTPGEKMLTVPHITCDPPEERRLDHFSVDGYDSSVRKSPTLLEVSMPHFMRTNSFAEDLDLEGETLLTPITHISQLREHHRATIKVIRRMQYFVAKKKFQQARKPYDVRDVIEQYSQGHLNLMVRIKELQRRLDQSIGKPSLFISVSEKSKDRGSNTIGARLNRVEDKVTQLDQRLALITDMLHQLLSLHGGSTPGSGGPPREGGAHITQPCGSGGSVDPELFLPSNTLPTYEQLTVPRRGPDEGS
CHO parental ctr = KCNQ2 inhibitor counter-screen hit in parental CHO cells; shares compounds with KCNQ2 block; thallium flux counter-screen; stronger effect = lower value; activity change, % at 10 µM; 14% of 1,000 active; AID 493029
KCNQ2 patch conf = rat KCNQ2 inhibition confirmed by electrophysiology; shares compounds with KCNQ2 block; KCNQ2-expressing cells, automated patch clamp current; calls only at 10 µM; 49% of 550 active
Numbers stand for hits; n = inactive; x = no result shown; + = active, no number. Unless noted, how the calls were made is not given here.

SMILES	KCNQ2 enhance	KCNQ2 block	KCNQ2 block conf	KCNQ1 spec	CHO parental ctr	others
O=C(Cn1cc(C(=O)C(F)(F)F)c2ccccc21)N1CCOCC1	x	n	x	x	x
COc1ccc(C(=O)N2CCN(S(=O)(=O)c3ccc(F)cc3)CC2)cc1OC	x	n	x	x	x
CCc1sc(C(=O)Nc2ccccc2N2CCOCC2)cc1C	n	-7.3	-18%	n	n
Cc1nc2ccccc2c(=O)n1/N=C/c1ccco1	x	n	x	x	x
Cc1onc(-c2ccccc2)c1NC(=O)Nc1ccc(OC(F)F)cc1	n	n	x	x	x
CCOC(=O)N1CCC(n2c(SCC(=O)N3CCC(C)CC3)nc3ccccc3c2=O)CC1	n	-7.8	n	n	n
Cn1c(CC(=O)Nc2ccc(F)cc2)c(Sc2ccccc2)c2ccccc21	x	n	x	x	x
O=C1c2ccccc2C(=O)N1Cc1ccccc1F	x	n	x	x	x
Cc1cc2cccc(C)c2nc1SCC(=O)NCC1CCCO1 (configuration not stated)	n	n	x	x	x
COc1ccc(CC(=O)N(C)CC(=O)Nc2cccc(F)c2)cc1S(=O)(=O)N1CCOCC1	x	n	x	x	x
Cc1cc(C)c(NC(=O)C2CCCCN2C)c(C)c1 (configuration not stated)	x	n	x	x	x
O=C(NCCCCc1ccccc1)C1CC(c2cc(C(F)(F)F)cc(C(F)(F)F)c2)=NO1 (configuration not stated)	n	n	x	x	x
CC(C)c1ccc(C(=O)N/N=C/c2cccc(Cl)c2Cl)cc1	n	-9.53	n	n	n
Cn1ccsc1=NC(=O)c1ccc(S(=O)(=O)C(F)F)cc1	n	n	x	x	x
COC(=O)c1ccc(C(=O)OC)c(NC(=O)COC(=O)CC2CC3CCC2C3)c1 (configuration not stated)	n	-11	n	n	n
COc1ccc(C(=O)CC(Nc2ccc([N+](=O)[O-])cc2)c2ccc(Cl)cc2)cc1 (configuration not stated)	n	-8.12	n	n	n
CC(=O)Nc1ccc(S(=O)(=O)NC(C)c2ccccc2)cc1 (configuration not stated)	x	n	x	x	x
CCc1c(C)nc2c(C)cccc2c1SCCC#N	x	n	x	x	x
O=C(CN1CCCc2ccccc21)NCCc1ccc(Cl)cc1	n	-11	-34%	n	n	KCNQ2 patch conf=+
O=C(/C=C/c1ccccc1)N1CCC(Cc2ccccc2)CC1	x	n	x	x	x
CCN(CC)S(=O)(=O)c1ccc(N2CCOCC2)c(NC(=O)COc2ccccc2)c1	n	-6.8	-31%	n	n	KCNQ2 patch conf=+
COc1cccc(OC)c1C(=O)Nn1c(-c2cccs2)nc2ccccc2c1=O	n	-9.2	n	n	n
CCC(CC)Nc1ccc(C(CC(N)=O)NC(=O)c2ccccc2)cc1[N+](=O)[O-] (configuration not stated)	n	n	x	x	x
COc1ccc(OC)c(N2CC(O)(c3ccccc3)[N+]3=C2SCCC3)c1 (configuration not stated)	x	n	x	x	x
Cc1ccccc1NS(=O)(=O)c1ccc(C(=O)NCC2CCCO2)cc1 (configuration not stated)	n	n	x	x	x
SMILES	KCNQ2 enhance	KCNQ2 block	KCNQ2 block conf	KCNQ1 spec	CHO parental ctr	others
O=C(CNC(=O)[C@@H]1Cc2ccccc2CN1)NCc1ccco1	n	n	x	x	x
Cc1ccccc1OCC(=O)Nc1cc(Cl)ccc1Oc1ccccc1	n	-7.4	-26%	n	n	KCNQ2 patch conf=n
CCOC(=O)N1CCN(CCC(=O)c2ccc(Br)cc2)CC1	n	-7.1	n	n	n
Cc1ccc(O)c(C(=O)c2cnc3c(c2)COc2ccc(C)cc2-3)c1	n	-6.8	n	n	n
CC(=O)c1cccc(NC(=O)c2ccc(N(Cc3ccccc3)S(C)(=O)=O)cc2)c1	n	n	x	x	x
C=CCC1(CC=C)CCCN1C(=O)C1CCC(=O)N(CCc2ccc(Cl)cc2)C1 (configuration not stated)	n	-8.2	-29%	n	n	KCNQ2 patch conf=+
COc1ccccc1OCC(=O)NN=C(Cc1ccccc1)Cc1ccccc1	n	-6.7	-32%	n	n	KCNQ2 patch conf=+
Cc1cc(NC(=O)Nc2cccc(Cl)c2)n(-c2ccccc2)n1	n	n	x	x	x
CCc1nnc(N2C(=O)c3ccccc3C2(O)c2ccccc2)s1 (configuration not stated)	n	n	x	x	x
COc1cccc(C(=O)NNC2OC(CO)C(O)C2O)c1 (configuration not stated)	n	n	x	x	x
CCOC(=O)c1cc2c(=O)c3cc(C)ccc3oc2nc1C	n	n	x	x	x
O=C(O)C1C2CCC(O2)C1C(=O)Nc1ccccc1Br (configuration not stated)	x	n	x	x	x
O=C(Nc1cccc2ccccc12)c1nn(C23CC4CC(CC(C4)C2)C3)cc1[N+](=O)[O-]	n	-9.06	-29.0%	n	n	KCNQ2 patch conf=+
Cc1nc(N2CCN(c3ccccc3)CC2)nc2c1C(=O)CC(C)C2 (configuration not stated)	x	n	x	x	x
Cc1ccccc1Cn1nc(C)c(NC(=O)c2sc3ccccc3c2Cl)c1C	n	n	x	x	x
O=C(CCCOc1ccc(Cl)cc1Cl)N1CCCc2ccccc21	n	-14.4	n	n	n
Cc1ccc(S(=O)(=O)n2nc(-c3ccc(Cl)cc3)nc2NCc2ccco2)cc1	n	-9.3	n	n	n
CN(C)C(=O)CSc1nnc(Cc2ccccc2)n1Cc1ccco1	n	n	x	x	x
CN1CCN(CCCN2c3ccccc3Sc3ccc(C(F)(F)F)cc32)CC1	n	-8.1	-34%	n	n	KCNQ2 patch conf=n
O=C(COC(=O)C12CC3CC(CC(O)(C3)C1)C2)NCCc1ccc(Cl)cc1	x	n	x	x	x
Cc1cccc2c1Sc1ccc(Cl)cc1CC2N1CCNCC1 (configuration not stated)	n	-8.4	-42%	-34%	-28%	KCNQ2 patch conf=+
CC(=O)Nc1ccc(NC(=O)C(C)OC(=O)CCCOc2ccc(Cl)cc2C)cc1 (configuration not stated)	n	n	x	x	x
NC(=O)C1CCN(CC(O)COCc2ccccc2Cl)CC1 (configuration not stated)	x	n	x	x	x
CSCCC(NC(=O)c1ccccc1Br)C(=O)NCc1ccc(F)cc1 (configuration not stated)	n	n	x	x	x
COc1cc2c(cc1OC)C(C)N(C(=O)c1cc3c(s1)-c1ccccc1OC3)CC2 (configuration not stated)	n	-8.4	n	n	n
SMILES	KCNQ2 enhance	KCNQ2 block	KCNQ2 block conf	KCNQ1 spec	CHO parental ctr	others
Cc1[nH]n(-c2ccccc2)c(=O)c1CCO	n	n	x	x	x
COc1ccc(N=N/C(=C\O)C(=O)c2cccs2)cc1	x	n	x	x	x
O=c1oc(-c2ccccc2)nc2c1C1(CCCCC1)Cc1ccccc1-2	n	-8.7	n	n	n
O=C(COc1ccc(Cl)cc1Cl)NCCCCc1ccccc1	n	-7.79	n	n	n
COc1ccc(OC)c(S(=O)(=O)NCCCc2ccccc2)c1	x	n	x	x	x
Cc1cccc(-c2noc(CN(C(=O)/C=C/c3ccccc3Cl)C(C)C)n2)c1	x	n	x	x	x
COc1ccccc1N1CCN(C2=Nc3cccc4cccc2c34)CC1	n	-9	-34%	n	n	KCNQ2 patch conf=+
CC(=O)Nc1c2c(nn1-c1ccccc1)CSC2	n	n	x	x	x
CCOC(=O)N1[C@@H]2C=C(C)[C@@H]2[C@@H]2[C@@H](C)C(=O)N21	n	n	x	x	x
O=C(c1ccco1)n1nc(-c2ccccc2)nc1NCc1ccco1	n	n	x	x	x
CCOc1cc(NC(=S)NCCCN2CCOCC2)c(OCC)cc1NC(=O)c1ccc(C)cc1	x	n	x	x	x
CCc1nc2ccccc2c(C(=O)OCC(=O)C(C)(C)C)c1C	n	n	x	x	x
